Laboratory results published in PubChem BioAssay (NCATS).
Results filed as inconclusive are left out. Calls of active or inactive are those of the source. Calls come from the whole dose curve; as a rule, active = well fitted cell-killing curve with a large enough effect; inconclusive = small, poorly fitted or top-dose-only effect; inactive = flat fitted curve, though single readings scatter.

Test: Cell Viability - LYMP2-020 (AID 986);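 note: cells exposed to compound for 24 h at 37 °C; plate controls were DMSO only for no effect and tetraoctylammonium bromide at 92 µM for full effect; nearly all actives have a fitted effect of over 55% in size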
Conditions: series mostly up to 92.2 µM; activity change, negative = viability loss: at the top concentration
Description: NIH Chemical Genomics Center [NCGC]
NIH Molecular Libraries Screening Centers Network [MLSCN]
National Institutes of Environmental Health Sciences [NIEHS]
National Toxicology Program [NTP]
We have developed a 1536-well cell-based assay for quantitative high throughput screening (qHTS) against a number of cell lines to determine in vitro cytotoxicity of small molecules. This particular assay uses a human lymphoblastoid cell line (LYMP2-020) purchased from Coriell Institute for Medical Research.
NCGC Assay Protocol Summary:
The CellTiter-Glo luminescent cell viability assay (Promega) is a homogeneous method to measure the number of viable cells in culture. The end point readout of this assay is based on quantitation of intracellular ATP, an indicator of metabolic activity, using the luciferase reaction. Luciferase catalyzes the oxidation of beetle Luciferin to oxyluciferin and light in the presence of ATP. The luminescent signal is proportional to amount of ATP present.
Using the CellTiter-Glo luminescent cell viability assay, the amount of cellular ATP was measured in the lymphoblastoid cell line with complete culture medium following compound treatment for 24 hours. The assay was performed in opaque white Kalypsys 1536-well plates. In the screen, tetraoctylammonium bromide was used as positive control. Library compounds were measured for their ability to cause acute toxicity in the cell line, as reflected by a decrease in intracellular ATP levels, in a concentration-dependent manner. […] AC50 values were determined from concentration-response data modeled with the standard Hill equation.
qHTS protocol for CellTiter Glo lymphoblastoid cellular assay
[Step] [Parameter] [Value] [Description]
1. Reagent; 5 uL; 2500 lymphoblastoid cells/well
2. Time; 5 hr; 37 C incubation
4. Controls; 23 nL; Tetraoctylammonium bromide 6.4pM to 92 uM
5. Time; 24 hr; 37 C incubation
6. Reagent; 5 uL; CellTiter Glo reagent
7. Time; 30 min; Room Temperature
8. Detection; Luminescence; Viewlux plate reader
Keywords: cell viability, cytotoxicity, lymphoblastoid cell line, luminescence, NTPHTS, NTPHTS_NCGC, NIEHS, DSSTox, MLSMR, MLSCN, NIH Roadmap, qHTS, NCGC

Structure (SMILES) | activity change, negative = viability loss
Cc1cc(C)cc(OP(=O)(Oc2cc(C)cc(C)c2)Oc2cc(C)cc(C)c2)c1 | -10.2% (inactive)
Nc1ccc([N+](=O)[O-])cc1N | -13.2% (inactive)
N#CC(Cl)(Cl)Cl | -7.96% (inactive)
C=CCCl | -18.2% (inactive)
Nc1ccc(-c2ccc(N)cc2)cc1 | 10.9% (inactive)
c1ccoc1 | 12.3% (inactive)
CN=C=O | 7.89% (inactive)
OCCCCO | 1.86% (inactive)
ClCCBr | 0.0435% (inactive)
C=C(C)CCl | -1.57% (inactive)
NC1CCC(CC2CCC(N)CC2)CC1 (stereo not given) | -9.39% (inactive)
CC(C)CON=O | 1.56% (inactive)
O=C(O)CBr | -14.7% (inactive)
C=CCOCC1CO1 (stereo not given) | -4.61% (inactive)
c1ccc(Nc2ccc(Nc3ccccc3)cc2)cc1 | -22.9% (inactive)
Nc1cc(Cl)ccc1O | -23.6% (inactive)
O=C(Cl)OCc1ccccc1 | -6.64% (inactive)
Clc1ccc(Cl)c(Cl)c1 | 2.6% (inactive)
FC(Cl)(Cl)Cl | -0.395% (inactive)
C=CC=O | -7.84% (inactive)

Structure (SMILES) | activity change, negative = viability loss
ClCC(Br)CBr (stereo not given) | 3.61% (inactive)
COC(=O)c1ccccc1N | -7.66% (inactive)
Oc1ccc(Cl)c(Cl)c1 | -5.9% (inactive)
O=[N+]([O-])c1ccccc1-c1ccccc1 | -1.76% (inactive)
CC(=O)[O-].CC(=O)[O-].CC(=O)[O-].[Cr+3] | -3.27% (inactive)
CCCN(CCC)c1c([N+](=O)[O-])cc(C(F)(F)F)cc1[N+](=O)[O-] | 1.17% (inactive)
C=CC(=O)OCC(CC)CCCC (stereo not given) | -2.48% (inactive)
CSSC | -6.34% (inactive)
Cc1cnc[nH]1 | -1.01% (inactive)
Nc1ccccc1-c1ccccc1 | -20.9% (inactive)
Nc1ccc(Cl)c(Cl)c1 | -10.4% (inactive)
CCCCNC(=O)n1c(NC(=O)OC)nc2ccccc21 | -17% (inactive)
O=C(O)C(Cl)Br (stereo not given) | -0.228% (inactive)
Oc1cc(Cl)ccc1Cl | -4.47% (inactive)
Clc1cccc2ccccc12 | 1.55% (inactive)
Nc1c(Br)cc([N+](=O)[O-])cc1[N+](=O)[O-] | -25.2% (inactive)
COc1ccccc1N | -1.38% (inactive)
[N-]=[N+]=[N-] | -4.46% (inactive)
CCCCOC(C)=O | -1.76% (inactive)
Nc1ncc([N+](=O)[O-])s1 | -0.978% (inactive)
